{"source": "the supplement of paper PMC8728848", "binders": {"B1": {"name": "LEA (Lycopersicon esculentum) (protein)", "chain": "NEVFDVPMNETIGVESINASVGGYPRCGAQGDGGNCPSGMCCSVWGWCGKTYGYCAPQNCQKQCPAPYPEGRCGWQADGKSCPNGKCCSYGGWCGTTSDYCARQNCQKQCILPSPPPPPPPPPGFPRPECGLQKNGERCTKPGECCSIWGLCGATYKYCDPQHCQKQCSAPFPPGRCGWQADGRPCPTGQCCSFSGWCGTTSAHCTYPQCVSQCNDPRFPSSLNNRIQSFML"}}, "experiment_in_all_cases": "glycan array binding signal (z-score within array); higher = stronger binding", "conditions_in_all_cases": "glycan notation: IUPAC condensed, linker removed", "key": {"[1]": {"biological_target": "Fuc(a1-2)Gal(b1-4)GlcNAc", "outline": "(§1)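 Negative Z-scores can be read as non-binding. The Z-score is calculated within each array and then averaged across arrays of one protein sequence at different concentrations or buffers and across linkers. Arrays, 3228 in all, were curated from the Consortium for Functional Glycomics database and kept only where the protein sequence was available.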"}, "[2]": {"biological_target": "Fuc(a1-2)Gal6S(b1-4)Glc6S", "outline": "as §1"}, "[3]": {"biological_target": "Fuc(a1-2)Gal6S(b1-4)GlcNAc", "outline": "as §1"}, "[4]": {"biological_target": "Fuc(a1-2)[Gal(a1-3)]Gal(b1-4)GlcNAc", "outline": "as §1"}, "[5]": {"biological_target": "Fuc(a1-2)[Gal(a1-4)]Gal(b1-4)GalNAc", "outline": "as §1"}, "[6]": {"biological_target": "Fuc(a1-2)[GalNAc(a1-3)]Gal(b1-3)GlcNAc", "outline": "as §1"}, "[7]": {"biological_target": "Fuc(a1-2)[GalNAc(a1-3)]Gal(b1-4)GlcNAc", "outline": "as §1"}, "[8]": {"biological_target": "Fuc(a1-2)[GalNAc(a1-4)]Gal(b1-4)GlcNAc", "outline": "as §1"}, "[9]": {"biological_target": "Fuc(a1-3)[Gal(b1-4)]GlcNAc(b1-4)Gal(b1-4)[Fuc(a1-3)]GlcNAc(b1-4)Gal(b1-4)[Fuc(a1-3)]GlcNAc", "outline": "as §1"}, "[10]": {"biological_target": "Fuc(a1-3)[Gal3S(b1-4)]GlcNAc6S", "outline": "as §1"}, "[11]": {"biological_target": "Gal(a1-4)GlcNAc", "outline": "as §1"}, "[12]": {"biological_target": "Gal(b1-3)GalNAc(b1-3)Gal(a1-4)Gal(b1-4)Glc", "outline": "as §1"}, "[13]": {"biological_target": "Gal(b1-3)[Neu5Ac(a2-6)]GlcNAc(a1-4)Gal(b1-4)Glc", "outline": "as §1"}, "[14]": {"biological_target": "Gal(b1-4)GalNAc(b1-3)[Fuc(a1-2)]Gal(b1-4)GlcNAc", "outline": "as §1"}, "[15]": {"biological_target": "Gal(b1-4)GlcNAc(b1-6)GalNAc", "outline": "as §1"}, "[16]": {"biological_target": "Gal3S(b1-3)[Fuc(a1-4)]GlcNAc", "outline": "as §1"}, "[17]": {"biological_target": "Gal6S(b1-4)Glc", "outline": "as §1"}, "[18]": {"biological_target": "GalNAc(a1-3)GalNAc", "outline": "as §1"}, "[19]": {"biological_target": "GalNAc(b1-3)Gal(a1-4)Gal(b1-4)GlcNAc", "outline": "as §1"}, "[20]": {"biological_target": "GlcNAc(b1-3)Gal", "outline": "as §1"}, "[21]": {"biological_target": "GlcNAc(b1-3)Gal(b1-3)GalNAc", "outline": "as §1"}, "[22]": {"biological_target": "GlcNAc(b1-4)Gal(b1-4)GlcNAc", "outline": "as §1"}, "[23]": {"biological_target": "GlcNAc(b1-4)GlcNAc(b1-4)GlcNAc(b1-4)GlcNAc(b1-4)GlcNAc(b1-4)GlcNAc", "outline": "as §1"}, "[24]": {"biological_target": "GlcNAc(b1-6)GalNAc", "outline": "as §1"}, "[25]": {"biological_target": "Kdn(a2-3)Gal(b1-3)GlcNAc", "outline": "as §1"}, "[26]": {"biological_target": "Man(a1-2)Man(a1-2)Man(a1-6)[Man(a1-3)]Man", "outline": "as §1"}, "[27]": {"biological_target": "Neu5Ac(a2-3)Gal(b1-3)GalNAc", "outline": "as §1"}, "[28]": {"biological_target": "Neu5Ac(a2-3)Gal(b1-3)GalNAc6S", "outline": "as §1"}, "[29]": {"biological_target": "Neu5Ac(a2-3)Gal(b1-4)GlcNAc(b1-3)Gal(b1-3)GlcNAc", "outline": "as §1"}, "[30]": {"biological_target": "Neu5Ac(a2-3)Gal(b1-4)GlcNAc(b1-3)Gal(b1-4)[Fuc(a1-3)]GlcNAc", "outline": "as §1"}, "[31]": {"biological_target": "Neu5Ac(a2-3)[GalNAc(b1-4)]Gal(b1-4)Glc", "outline": "as §1"}, "[32]": {"biological_target": "Neu5Ac(a2-6)Gal(b1-4)GlcNAc(b1-2)Man(a1-3)[Neu5Ac(a2-6)Gal(b1-4)GlcNAc(b1-2)Man(a1-6)]Man(b1-4)GlcNAc(b1-4)GlcNAc", "outline": "as §1"}, "[33]": {"biological_target": "Neu5Gc(a2-3)Gal(b1-4)[Fuc(a1-4)]GlcNAc", "outline": "as §1"}}, "note": "About 410 targets per protein were measured; listed, in parts, are those with the strongest signals and a random draw of the rest."}
{"binder": "B1", "values": [{"measurement": "glycan array binding signal (z-score)", "setting": "[1]", "result": 1.11}, {"measurement": "glycan array binding signal (z-score)", "setting": "[2]", "result": -0.512}, {"measurement": "glycan array binding signal (z-score)", "setting": "[3]", "result": -0.55}, {"measurement": "glycan array binding signal (z-score)", "setting": "[4]", "result": 2.51}, {"measurement": "glycan array binding signal (z-score)", "setting": "[5]", "result": 2.53}, {"measurement": "glycan array binding signal (z-score)", "setting": "[6]", "result": -0.547}, {"measurement": "glycan array binding signal (z-score)", "setting": "[7]", "result": 2.5}, {"measurement": "glycan array binding signal (z-score)", "setting": "[8]", "result": 2.62}, {"measurement": "glycan array binding signal (z-score)", "setting": "[9]", "result": -0.541}, {"measurement": "glycan array binding signal (z-score)", "setting": "[10]", "result": 0.546}, {"measurement": "glycan array binding signal (z-score)", "setting": "[11]", "result": -0.545}, {"measurement": "glycan array binding signal (z-score)", "setting": "[12]", "result": -0.547}, {"measurement": "glycan array binding signal (z-score)", "setting": "[13]", "result": -0.546}, {"measurement": "glycan array binding signal (z-score)", "setting": "[14]", "result": 2.17}, {"measurement": "glycan array binding signal (z-score)", "setting": "[15]", "result": 0.621}, {"measurement": "glycan array binding signal (z-score)", "setting": "[16]", "result": -0.518}, {"measurement": "glycan array binding signal (z-score)", "setting": "[17]", "result": -0.518}, {"measurement": "glycan array binding signal (z-score)", "setting": "[18]", "result": -0.553}, {"measurement": "glycan array binding signal (z-score)", "setting": "[19]", "result": 2.55}, {"measurement": "glycan array binding signal (z-score)", "setting": "[20]", "result": -0.567}, {"measurement": "glycan array binding signal (z-score)", "setting": "[21]", "result": -0.526}, {"measurement": "glycan array binding signal (z-score)", "setting": "[22]", "result": 1.96}, {"measurement": "glycan array binding signal (z-score)", "setting": "[23]", "result": 2.26}, {"measurement": "glycan array binding signal (z-score)", "setting": "[24]", "result": -0.545}, {"measurement": "glycan array binding signal (z-score)", "setting": "[25]", "result": -0.443}, {"measurement": "glycan array binding signal (z-score)", "setting": "[26]", "result": -0.296}, {"measurement": "glycan array binding signal (z-score)", "setting": "[27]", "result": -0.56}, {"measurement": "glycan array binding signal (z-score)", "setting": "[28]", "result": -0.466}, {"measurement": "glycan array binding signal (z-score)", "setting": "[29]", "result": -0.129}, {"measurement": "glycan array binding signal (z-score)", "setting": "[30]", "result": -0.542}, {"measurement": "glycan array binding signal (z-score)", "setting": "[31]", "result": -0.536}, {"measurement": "glycan array binding signal (z-score)", "setting": "[32]", "result": -0.502}, {"measurement": "glycan array binding signal (z-score)", "setting": "[33]", "result": -0.041}]}
